# Laboratory results: PubChem BioAssay AID1949 (Southern Research Institute, 2009)
# Out of some 100,000 compounds screened, about 1,600 (1.6%) were called active. About 3% were inconclusive and are not listed. Only a sample is shown. A number with no mark means an inactive call. The rule behind the calls is not given here.
# Assay: Confirmatory growth inhibition assay against Mycobacterium tuberculosis H37Rv, potency (AID 1949);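 for inhibition: bacteria grown 7 days with compound before Alamar blue readout; 0% = untreated bacteria wells and 100% = bacteria with saturating antibiotic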
# Conditions: M. tuberculosis H37Rv growth inhibition; active compounds read high, concentration not given here
row,SMILES,inhibition
1,CCOc1ccc(N2C(=O)CC(NCCNC(=O)c3ccc(Cl)cc3)C2=O)cc1 (configuration not stated),2.16%
2,Cc1cc(C(=O)NC2CCCc3ccccc32)no1 (configuration not stated),inactive
3,COc1ccc(NC(=O)CSc2nnnn2-c2ccccc2Cl)c(OC)c1,inactive
4,Cc1sc2ncnc(SCC(=O)NCC3CCCO3)c2c1-c1ccc(Cl)cc1 (configuration not stated),2.71%
5,CS(=O)(=O)NC1c2cccc3cccc(c23)C1N1CCCCC1 (configuration not stated),inactive
6,CC1CN(C(=O)C(C)Oc2ccc(Cl)cc2Cl)CC(C)O1 (configuration not stated),inactive
7,Cc1ccc(-c2nn(C)c(=O)c3ccccc23)cc1CNC(=O)c1cccs1,inactive
8,Cc1cc(Oc2coc3cc(OCC(=O)Nc4ccccc4)ccc3c2=O)cc(C)c1Cl,inactive
9,COc1cc(C(=O)Nc2ccccc2C(=O)NCCc2ccccc2)cc(OC)c1OC,inactive
10,Cn1nc([N+](=O)[O-])nc1Sc1nnc(-c2ccccc2)o1,49.7%
11,COc1ccc(-c2cc(C(=O)O)c3cc(Br)ccc3n2)c(OC)c1,inactive
12,CN1CCCC1c1cccnc1N (configuration not stated),1.61%
13,COc1ccc(NC(=S)N2CCN(c3ccc(F)cc3)CC2)c(OC)c1,inactive
14,O=[N+]([O-])c1ccccc1S(=O)(=O)N1CCN(c2ncccn2)CC1,inactive
15,Cc1ccc(-c2nnc(Nc3cccc(O)c3)c3ccccc23)cc1S(=O)(=O)NC(C)(C)CO,inactive
16,COC(=O)c1cccc(NC(=O)CCN2C(=O)c3ccccc3C2=O)c1,inactive
17,O=C(c1cc2n(n1)C(C(F)(F)F)CC(c1ccccc1)N2)N1CCCc2ccccc21 (configuration not stated),inactive
18,Cc1ccc(Nc2nc(CSc3nnc(-c4ccccc4)o3)cs2)cc1,inactive
19,CCCN1CCN(CCCNC(=S)Nc2ccc(F)cc2)CC1,inactive
20,COc1ccc(C(=O)Nc2cccc(C(C)=O)c2)cc1I,inactive
21,CC1(C)Cc2nc3sc4c(=O)n(CC(=O)c5ccccc5)cnc4c3cc2CO1,0.12%
22,CC1(C)NC(=O)N(CCCSc2ccc(Cl)cc2)C1=O,4.37%

row,SMILES,inhibition
1,Cc1ccc(NC(=O)c2cccc(F)c2)cc1[N+](=O)[O-],inactive
2,CC1(C)Cc2nc(N3CCCC3)c(C#N)cc2CO1,1.56%
3,O=C(NC(=S)Nc1ccc2c(c1)Cc1ccccc1-2)c1ccc(Br)cc1,inactive
4,CC(=O)c1cccc(NC(=O)N2CCN(C(c3ccccc3)c3ccccc3)CC2)c1,inactive
5,COc1ccccc1NC(=O)c1c(NC(=O)c2ccccc2C)sc2c1CCCC2,inactive
6,COc1ccc(Oc2ccc(NS(=O)(=O)c3ccc(NC(C)=O)cc3)cc2)cc1,0.37%
7,O=C(CNC(=O)C1CCCCC1)NNC(=O)c1ccc(Cl)cc1Cl,inactive
8,O=c1ccc2ccc(OCc3ccc(Br)cc3F)cc2o1,inactive
9,C=C1C2(C(=O)Nc3ccc(Br)cn3)CCC(C2)C1(C)C (configuration not stated),0.92%
10,COc1ccc(S(=O)(=O)N(C)CC(=O)NC2CCCCC2)cc1C,2.13%
11,CCn1c(SCC(=O)Nc2cccc(F)c2C)nnc1-c1ccc(OC)cc1,inactive
12,Cc1ccc(-c2cc(C(=O)NC3=NCCS3)c3cc(Br)ccc3n2)o1,3.59%
13,Cc1cccc(-n2c(CCc3ccccc3)nnc2SCC(=O)Nc2c(C)cc(C)cc2C)c1,7.24%
14,O=[N+]([O-])c1ccc(NC(=S)NCCCn2ccnc2)cc1,inactive
15,COc1ccc(C)cc1N(CC(=O)NCc1ccc(Cl)cc1Cl)S(C)(=O)=O,inactive
16,O=S(=O)(NCCSc1ccccn1)c1ccc(Br)cc1,5.4%
17,CCCCc1ccc(NC(=O)c2ccc3ccccc3c2)cc1,0.83%
18,COc1ccc(N2CCN(c3nc(NCCc4ccc(OC)c(OC)c4)nc(N4CCOCC4)n3)CC2)cc1,40.6%
19,CCCCc1ccc(NC(=S)N2CCN(C(=O)c3ccco3)CC2)cc1,inactive
20,O=C(c1cccs1)N1N=C(c2cccs2)CC1c1cccs1 (configuration not stated),inactive
21,CCOc1ccc(C(=O)c2oc3ccccc3c2NC(=O)C2COc3ccccc3O2)cc1 (configuration not stated),inactive
22,O=C(NCc1ccccn1)Nc1ccc2c(c1)OCO2,inactive

row,SMILES,inhibition
1,Cc1onc(-c2ccccc2Cl)c1C(=O)Nc1nc2ccc(Cl)cc2s1,inactive
2,COc1ccc2nc(NC(=O)CN3CCCCC3)sc2c1,3.2%
3,CCSc1nc(-c2cccs2)cc(-c2cccs2)c1C#N,5.48%
4,CCCC(C)c1nnc(NC(=O)CSCc2ccccc2)s1 (configuration not stated),inactive
5,CC(C)NCC(O)Cn1c2c(c3ccccc31)CCCC2=O (configuration not stated),inactive
6,CCN(CC)CCCNC(=S)Nc1ccc(Br)cc1,1.11%
7,CS(=O)(=O)N(CC(=O)Nc1ccccc1C(=O)N1CCCC1)c1cccc(F)c1,inactive
8,Cc1ccc(CN2CCC(N3CCN(c4ccccc4F)CC3)CC2)cc1,inactive
9,COc1ccc(S(=O)(=O)N(C(C)=O)c2ccc3oc4c(c3c2)CCCC4)cc1[N+](=O)[O-],6.65%
10,O=C(CCCCC(=O)NC1=NCCS1)NC1=NCCS1,1.73%
11,Cc1cc(Cl)ccc1OCC(=O)NCCCn1ccnc1,inactive
12,COc1ccc(OC)c(NC(=O)c2cccc(F)c2)c1,inactive
13,CCC(=O)Nc1nnc(SCC(=O)Nc2cccc(Cl)c2)s1,inactive
14,CC1=CC(c2ccc(Cl)cc2)n2ncnc2N1 (configuration not stated),inactive
15,Cc1cc(C)c(NC(=O)COc2ccc(-c3ccccc3)cc2)c(C)c1,0.67%
16,CN1C(=O)C2C(C1=O)N1C(c3cccs3)C3C(=O)N(C)C(=O)C3N1C2c1cccs1 (configuration not stated),inactive
17,Cc1nnc(SCC(=O)Nc2cccc(Cl)c2Cl)n1-c1ccc(F)cc1,32.3%
18,Cc1cc(NC(=O)Cc2ccc(Br)cc2)no1,inactive
19,O=C(CSc1nc2ccccc2[nH]1)Nc1ccc(Cl)cn1,inactive
20,Cc1c(NC(=O)CSc2nnnn2-c2ccc(O)cc2)c(=O)n(-c2ccccc2)n1C,inactive
21,Cc1ccc(CC(=O)Nc2ccc(S(=O)(=O)N3CCC(C)CC3)cc2)cc1,inactive
22,COc1cc(S(=O)(=O)NC(c2ccccc2)c2ccccc2)ccc1Cl,inactive

row,SMILES,inhibition
1,O=C(CSc1nnc(-c2ccncc2)n1-c1ccccc1)c1ccc(Cl)cc1,inactive
2,COc1ccc(CC(=O)NC(=S)N2CCOCC2)cc1,2.63%
3,COc1ccc(Cl)cc1C(=O)Nc1cc(C(F)(F)F)ccc1N1CCOCC1,inactive
4,C=CCc1cc(OC)ccc1OCCN1CCN(C)CC1,inactive
5,O=C(c1csc2c1CCCC2)N1CCC2(CC1)OCCO2,inactive
6,C=CCN(c1ccc(C(=O)Nc2ccccc2-c2ccccc2)cc1)S(C)(=O)=O,inactive
7,CCc1ccc(OC(C)c2nnc(SCC(=O)Nc3ccc(C)c(C)c3)n2CC)cc1 (configuration not stated),1.06%
8,COc1ccc(OC)c(C2C(C#N)=C(N)OC(c3ccccc3)=C2C#N)c1 (configuration not stated),inactive
9,Cc1ccc(C(=O)CCC(=O)Nc2ccccc2C)cc1C,inactive
10,Cc1ccc(NC(=O)CSc2nnc(N)s2)cc1,inactive
11,COc1ccccc1CNC(=O)c1cc(OC)c(OC)cc1OC,2.59%
12,N#Cc1ccc(NC(=S)NCCN2CCOCC2)cc1,inactive
13,CC(C(=O)Nc1cccc(C(F)(F)F)c1)N(c1ccc(Oc2ccccc2)cc1)S(C)(=O)=O (configuration not stated),12.4%
14,O=C(C1CCN(C(=S)NC2CC2)CC1)N1CCCCCC1,inactive
15,Cc1ccc(C(C)C)c(OCC(=O)NNC(=S)NCCc2ccccc2)c1,inactive
16,COc1ccc(CNC(=O)C2CCCN2CCc2ccccc2)cc1OC (configuration not stated),4.85%
17,CCOC(=O)c1ccc(NC(=S)NNc2nc(C)cc(C)n2)cc1,inactive
18,CCOC(=O)C1=C(C)N=c2s/c(=C\c3c4ccccc4cc4ccccc34)c(=O)n2C1c1ccccc1Cl (configuration not stated),inactive
19,Cc1cc(C)cc(C(=O)Nc2ccc(CN3CCOCC3)cc2)c1,inactive
20,CC(C)(C)C1(c2ccccc2)NC(=O)NC1=O (configuration not stated),0.0333%
21,CCN(CC)CC(=O)Nc1ccccc1OC,inactive
22,OCCNCCOc1ccc2ccccc2c1Br,inactive

row,SMILES,inhibition
1,N#C/C(=C\C=C\c1ccccc1Cl)c1nc2ccccc2[nH]1,inactive
2,C=CCn1c(SCC#CCO)nc2ccccc2c1=O,inactive
3,COc1ccccc1CCNC(=O)c1ccc(COCC(F)(F)C(F)F)cc1,inactive
4,CCCCOc1cccc(C(=O)NC(=S)Nc2cccnc2)c1,inactive
5,Cc1ccc(SCC(=O)Nc2ccc(S(=O)(=O)Nc3cccc(C(F)(F)F)c3)cc2)cc1,inactive
6,CCc1ccc(-n2c(C)cc(C=NO)c2C)cc1,17.1%
7,COc1ccc(S(=O)(=O)N(CC(=O)NC2CC3CCC2C3)c2ccccc2)cc1OC (configuration not stated),inactive
8,O=C1C2CCCCC2C(=O)N1c1n[nH]c(CCc2ccccc2)n1 (configuration not stated),inactive
9,CCc1cccc(C)c1NC(=O)CN(c1ccc(C)c(C)c1)S(=O)(=O)c1ccc(Cl)cc1,inactive
10,COc1ccc(NC(=S)N2CCN(Cc3cccc(F)c3)CC2)c(OC)c1,inactive
11,O=C(NCc1ccc2c(c1)OCO2)Nc1ccc([N+](=O)[O-])cc1,inactive
12,c1ccc2c(c1)nc(-c1cscn1)n2Cc1ccc(-c2nn[nH]n2)cc1,inactive
13,COc1ccc(S(=O)(=O)Nc2cccnc2)cc1C,inactive
14,COc1cc(NC(=O)c2ccc(F)cc2)ccc1NC(=O)C(C)C,inactive
15,O=C(c1cn(-c2ccccc2)nc1-c1cccnc1)n1nnc2ccccc21,2.67%
16,COc1ccc([N+](=O)[O-])cc1NC(=O)c1cc(-c2ccc(OC)c(OC)c2)nc2ccccc12,inactive
17,CCCN1CCN(C(=O)c2ccncc2)CC1,1.8%
18,COc1ccc2c(c1)sc1nc(-c3cc4cccc(OC)c4oc3=O)cn12,inactive
19,Cc1ccc(OCCSC2=NN2c2cc(C)nc(N)n2)cc1,inactive
